Records with an inconclusive call do not appear. Activity calls are given as the source filed them. Calls follow the shape of the dose curve; as a rule, active = well fitted cell-killing curve with a large enough effect in the repeat runs; inconclusive = weak or mixed curves, or effect the other way; inactive = flat fitted curve, though single readings scatter.
test: qHTS RealTime-Glo MT Cell Viability Assay in HEK293 cells - 40 hour (AID 1224874); conditions: RealTime-Glo luminescence; max response: hits give low values; also: nearly all actives have a fitted effect of over 50% in size
Text: U.S. Tox21 Program National Center for Advancing Translational Sciences [NCATS] NIH Chemical Genomics Center [NCGC] U.S. Environmental Protection Agency [EPA] National Institutes of Environmental Health Sciences [NIEHS] National Toxicology Program [NTP] U.S. Food and Drug Administration [FDA] Tox21 Assay Overview: Measure of cell viability is critical in the cell-base assay. Analysis of cell viability is necessary for the characterization of cell responses to cytotoxic drugs and environmental stress. A RealTime-Glo MT Cell Viability Assay to monitor cell viability in real time of continues cell culture during 40 hours of compound treatment was used to screen Tox21 10K library compounds in Hek293 cells. The RealTime-Glo MT Cell Viability Assay is a nonlytic, homogeneous, bioluminescent method to measure cell viability in real time using a simple, plate-based method. The assay involves adding NanoLuc luciferase and a cell-permeant prosubstrate to cells in culture. Viable cells reduce the proprietary prosubstrate to generate a substrate for NanoLuc luciferase. This substrate diffuses from cells into the surrounding culture medium, where it is rapidly used by the NanoLuc Enzyme to produce a luminescent signal. The signal correlates with the number of viable cells, making the assay well suited for cytotoxicity studies.
Tox21 Assay Protocol Summary: The mixture of Hek293 cell suspension and reagents were dispensed at 600cells/6 ul/well in 1536-well tissue culture treated black solid bottom plates using a Multidrop dispenser. After the assay plates were incubated at a 37 C/5% CO2 incubator for 5 hours, 23 nL of compounds dissolved in DMSO, positive and negative controls was transferred to the assay plate by a pintool work station. The plates were incubated at 37 C for 40 hours. The luminescence intensity were measured at 0h, 8h, 16h, 24h, 32h and 40h time points using ViewLux plate reader during compound treatment.
% is scaled to controls: 0 for no effect and ±100 for the full control effect; potency is read from the fitted curve at half-maximal effect.

Compound | max response | Potency
Cc1ccc(NC=O)c(C)c1 | 4.39% (inactive) | –
Sc1nc(S)nc(S)n1 | 5.08% (inactive) | –
Cc1ccc2c(Cl)cc(Cl)c(O)c2n1 | -5.73% (inactive) | –
O=C(c1ccc(Cl)cc1)c1ccc(Cl)cc1 | -15% (inactive) | –
Cc1nc2sccn2c(=O)c1CCN1CCC(=C(c2ccc(F)cc2)c2ccc(F)cc2)CC1 | – | 4.25 µM (active)
O=C(O)c1ccc2c(c1)nc(C(=O)NC1CCN(C3CC3)CC1)n2Cc1cc(-c2ccc(Cl)s2)on1 | -1.71% (inactive) | –
O=C(O)c1c2ccccc2cc2ccccc12 | – | 38.8 µM (active)
C=Cc1ccc(C=C)cc1 | 11.4% (inactive) | –
O=C(O)c1ccc2cc(O)ccc2c1 | -17.3% (inactive) | –
CCCCCCCCCCCCSCCOCCO | -17.3% (inactive) | –
Clc1cc(Cl)c2c(c1)N=C1CCCCCN1C2 | – | 23.9 µM (active)
c1ccc(CCNc2nc(-c3ccccc3)cs2)cc1 | -22.9% (inactive) | –
CO[C@@H]1COCC[C@@H]1N[C@@H]1CC[C@@](C(=O)N2CCc3ncc(C(F)(F)F)cc3C2)(C(C)C)C1 | – | 17.3 µM (active)
OCCc1ccncc1 | -8.09% (inactive) | –
CCCCCCCCCCCCCCCCN | 11.5% (inactive) | –
NCCOCCOCCN | -14% (inactive) | –
C[C@H]1C[C@H]2[C@@H]3CCC4=CC(=O)C=C[C@]4(C)[C@@]3(F)[C@@H](O)C[C@]2(C)[C@@]1(O)C(=O)COP(=O)(O)O | -11.1% (inactive) | –
CC[C@H](NC(C)C)[C@H](O)c1ccc(O)c2[nH]c(=O)ccc12 | 5.21% (inactive) | –
O=P(c1ccccc1)(c1ccccc1)c1ccccc1 | -19% (inactive) | –
COc1ccc(/C=C/S(=O)(=O)NC(=O)c2ccc(C)cc2Cl)cc1 | -7.95% (inactive) | –

Compound | max response | Potency
CCc1ccc(C(=O)C(C)CN2CCCCC2)cc1 (stereo not given) | 7.68% (inactive) | –
CCCCCC1CCC(=O)O1 (stereo not given) | 24.1% (inactive) | –
C/C=C1\[C@H]2C=C(C)C[C@]1(N)c1ccc(=O)[nH]c1C2 | -2.81% (inactive) | –
CC(C)(O)C(=O)O | 6.64% (inactive) | –
CCC(=O)O[C@@H]1C[C@H]2CC[C@]1(C)C2(C)C | -11.1% (inactive) | –
Nc1ccc(C(=O)Oc2ccccc2)c(O)c1 | -15.9% (inactive) | –
C=CC(=O)NC(C)(C)C | 1.33% (inactive) | –
O=C(Cl)c1cc(Cl)cc(Cl)c1 | -8.34% (inactive) | –
CCCCOC(=O)CC#N | 7.32% (inactive) | –
FC(F)(Cl)C(F)(Cl)Cl | 10.2% (inactive) | –
CC1(C)CC(=O)CC(C)(C)N1 | 0.817% (inactive) | –
NC(=O)c1cc[n+](CC2=C(C(=O)[O-])N3C(=O)[C@@H](NC(=O)Cc4cccs4)[C@H]3SC2)cc1 | 4.75% (inactive) | –
O=C(O)c1cc(C(=O)O)c(C(=O)O)cc1C(=O)O | 0.796% (inactive) | –
O=[N+]([O-])c1ccc(Cl)cc1Cl | 2.44% (inactive) | –
CCCC1CCOC(C)S1 (stereo not given) | 4.04% (inactive) | –
COC=O | 19.4% (inactive) | –
O=c1c2ccccc2oc2ccccc12 | -17.5% (inactive) | –
O=C1C=CCCC1 | -0.315% (inactive) | –
CCCC(=O)OCc1ccccc1 | 5.95% (inactive) | –
C1CCN(CN2CCCCC2)CC1 | 7.66% (inactive) | –

Reference: PubChem BioAssay (Tox21)
